Compounds with a hit are over-represented: about 19% of the library has one in this group of screens.
LASV entry inh: inhibitors of Lassa virus binding or cell entry | hit rate 1.2% among 300,000 | Lassa virus pseudotype entry inhibition, cell reporter | Potency, µM (top dose mostly 37.9 µM), most hits filed as inhibitors; calls by dose curve; tested in HEK293 cells; note: nearly all actives have a fitted effect of over 50% in size
Pf growth 48h: inhibits P. falciparum growth in the first generation, 48 h. P. falciparum luciferase growth in erythrocytes, 48 h. hit rate 5.9% among 310,000. Potency, µM (highest dose often 28.7 µM), usual class: inhibitors. AID 504832
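Parasite viability was followed by luminescence of a genomically integrated firefly luciferase. Cultures held 0.1% parasitemia at 2% hematocrit (final), incubated under 5% CO2 at 37 C.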
MARV entry inh: inhibitors of Marburg virus binding or cell entry. Marburg virus pseudotyped entry inhibition, cell reporter. Potency, µM (highest dose often 37.8 µM), hits mostly inhibitors. hit rate 1.8% among 300,000; calls by dose curve; tested in HEK293 cells
CHX counter: affects cycloheximide protein synthesis inhibition readout, counter-screen; cell reporter, cycloheximide protein synthesis inhibition counterscreen; AID 2314; hit rate 12% among 300,000; max response, %; in the data active = max response mostly above about 13%, no sharp cut-off; inactive = mostly below about 14%; note: read at 38.3 µM for the half of the compounds with a filed dose
Pf growth 96h: P. falciparum growth inhibition at 96 hours; Potency, µM (highest dose often 28.7 µM), hits mostly inhibitors; P. falciparum luciferase reporter growth, 96 h; hit rate 6.9% among 320,000
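Infected RBCs, 2% Hct / 0.05% parasitemia final; luciferase-reporter P. falciparum; cpd 96 h, 37 C, 5% CO2; luciferase detection reagent; luminescence.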
Shiga toxin inh: blocks Shiga toxin action in Vero cells | Vero cells, Shiga toxin protein synthesis inhibition reporter | inhibition, % at 38.7 µM | hit rate 9.2% among 290,000 | AID 2315; in the data active = inhibition mostly above about 28%, no sharp cut-off; inactive = mostly below about 43%
A number is an active result; 0 = inactive; ? = inconclusive; - = no result given; + = active, no number. Unless noted, calls come from the whole dose curve; as a rule, active = well fitted inhibition curve with a large enough effect; inconclusive = small, poorly fitted or top-dose-only effect, or another doubt; inactive = no such curve, though single readings can be large or run the other way.

SMILES	LASV entry inh	Pf growth 48h	MARV entry inh	CHX counter	Pf growth 96h	Shiga toxin inh
Cn1nnc2cc(C(=O)N3CCCCCC3)ccc21	0	0	0	0	0	0
COc1cc(NC(=O)c2ccc3c(c2)OCCO3)ccc1NC(=O)c1ccccc1Cl	?	0	0	0	0	0
Cc1cc(NC(=O)COC(=O)c2ccccc2[N+](=O)[O-])no1	-	0	-	28	0	0
O=C(CN1C(=O)CCC1=O)Nc1nc(-c2nc3ccccc3s2)cs1	-	0	-	25.0	0	+
CCOC(=O)c1cc2c(C)n(-c3ccc(OCC)cc3)c(C)c2ccc1=O	?	?	?	16.0	4.15µM	0
C=CCn1c(Sc2ncc([N+](=O)[O-])s2)n[nH]c1=O	?	?	?	21	10µM	0
Cc1onc(-c2c(Cl)cccc2Cl)c1NC(=O)N1CCSCC1	0	0	0	0	0	0
CC(=O)Nc1ccc(SC[C@H](Cc2ccccc2)N2CC[C@@H](C(C)(C)C)CCC2=O)cc1	-	1.85µM	-	-	?	-
CCN(CC)c1ccc(NC(=O)C(NS(=O)(=O)c2cccs2)C(C)C)c(C)c1 (stereo unspecified)	0	-	0	-	-	-
Cc1nc(N=C(N)N)nc2ccccc12	?	?	?	0	0	0
Nc1nc2ccc([N+](=O)[O-])c(N)c2s1	0	0	0	0	?	0
O=C(Nc1cccc(Cl)c1)Nc1ccccc1C(=O)NCc1ccco1	0	-	0	32	?	55
CCCCOC(=O)Nc1nnc(C(C)C)s1	?	0	?	37	0	119
O=C(O)c1ccc(N/N=C/c2ccc(OC(=O)c3ccccc3Cl)cc2)cc1	0.71µM	0	?	21	0	0
CC(=O)C1=C(C)NC(SCC(=O)Nc2nccs2)=C(C#N)C1c1ccccc1Cl (stereo unspecified)	?	?	0	0	?	0
CCCCN(CC)CCCNC(=O)c1cc2c(=O)[nH]c3ccccc3c2s1	0	?	7.08µM	0	?	0
CCOC(=O)c1nn(-c2ccc(OCC)cc2)c2nc(-c3cccc(OC)c3)c(C#N)c(=O)n12	?	0	0	0	?	0
O=c1c2c3c(sc2nc2n1CCCCC2)CCC3	?	0	0	0	0	0
O=C(Nc1ccc([N+](=O)[O-])cc1)N1CCCCC1	-	0	-	0	8.28µM	0
COc1ccc(CCN2C(=O)c3[nH]nc(-c4ccccc4O)c3C2c2cccc(Cl)c2)cc1 (stereo unspecified)	?	3.3µM	?	0	1.9µM	0
O=C(NCc1ccc(F)cc1)c1ccc(CSCc2cccc(Cl)c2)o1	0	-	-	-	-	-
Cc1ccc2oc(-c3ccc(C)c(NC(=O)c4ccc5c(c4)OCCO5)c3)nc2c1	0	-	?	-	-	-
Cc1ccc(N2C(=O)c3ccccc3NC2c2ccccc2O)cc1 (stereo unspecified)	-	-	-	36.0	0	79.1
Cc1onc(-c2ccccc2Cl)c1C(=O)Nc1ccc(CN2CCCC2)cc1	0	?	0	0	-	0
Cc1ccc(/C=N/N(C)C2=NS(=O)(=O)c3ccccc32)o1	-	0	-	0	?	0
SMILES	LASV entry inh	Pf growth 48h	MARV entry inh	CHX counter	Pf growth 96h	Shiga toxin inh
Cc1nnc(SCC(=O)Nc2ccc(Cl)cn2)[nH]c1=O	0	0	0	0	0	0
Cc1cc2nc(C3CCCN(C(=O)NCc4ccccc4)C3)[nH]c2cc1C (stereo unspecified)	0	0	0	35	0	0
NC(=O)Cn1nnc(-c2ccc(NC(=O)c3ccc(F)cc3)cc2)n1	0	0	0	27	?	70
COc1ccc(CN2CCN(C(=O)c3ccc(CNS(=O)(=O)c4ccc(C)cc4)cc3)CC2)c(OC)c1OC	-	0	-	0	0	0
Cc1ccc(NC(=S)Nc2ccc3cn[nH]c3c2)cc1	0	0	0	17.9	0	0
CCOc1cc(C=C2C(=O)NC(=O)NC2=O)ccc1OCC(=O)N1CCOCC1	0	0	0	0	0	0
COCCn1c(SCC(=O)Nc2ccccc2F)nc2c([nH]c3ccccc32)c1=O	0	0	0	0	?	0
Nc1ccc(-c2cnc[nH]2)cc1[N+](=O)[O-]	?	0	0	12.3	0	0
O=C(COc1ccc(Br)cc1)NCCO	0	0	?	0	?	0
CC1CN=C(NCc2ccccc2)S1 (stereo unspecified)	0	0	0	16.3	?	0
COc1ccc(Cc2nnc(SCc3c(C)noc3C)n2C2CCCCC2)cc1OC	0	9.3µM	?	0	?	51
CCOc1ccc(-c2cc(C(=O)N/N=C(\C)c3cccnc3)c3ccccc3n2)cc1	?	0	?	0	0	0
